# Source: the supplement of paper PMC3334620
# In all, about 33,000 sequences were measured (“E-score (-0.5 to 0.5)”: median about -0.012, highest 2% from about 0.29 on). The entries come from a sample that favours the highest values as a whole.
# Biological target: T1, Ybr033w (UniProt P38073)
# T1 sequence: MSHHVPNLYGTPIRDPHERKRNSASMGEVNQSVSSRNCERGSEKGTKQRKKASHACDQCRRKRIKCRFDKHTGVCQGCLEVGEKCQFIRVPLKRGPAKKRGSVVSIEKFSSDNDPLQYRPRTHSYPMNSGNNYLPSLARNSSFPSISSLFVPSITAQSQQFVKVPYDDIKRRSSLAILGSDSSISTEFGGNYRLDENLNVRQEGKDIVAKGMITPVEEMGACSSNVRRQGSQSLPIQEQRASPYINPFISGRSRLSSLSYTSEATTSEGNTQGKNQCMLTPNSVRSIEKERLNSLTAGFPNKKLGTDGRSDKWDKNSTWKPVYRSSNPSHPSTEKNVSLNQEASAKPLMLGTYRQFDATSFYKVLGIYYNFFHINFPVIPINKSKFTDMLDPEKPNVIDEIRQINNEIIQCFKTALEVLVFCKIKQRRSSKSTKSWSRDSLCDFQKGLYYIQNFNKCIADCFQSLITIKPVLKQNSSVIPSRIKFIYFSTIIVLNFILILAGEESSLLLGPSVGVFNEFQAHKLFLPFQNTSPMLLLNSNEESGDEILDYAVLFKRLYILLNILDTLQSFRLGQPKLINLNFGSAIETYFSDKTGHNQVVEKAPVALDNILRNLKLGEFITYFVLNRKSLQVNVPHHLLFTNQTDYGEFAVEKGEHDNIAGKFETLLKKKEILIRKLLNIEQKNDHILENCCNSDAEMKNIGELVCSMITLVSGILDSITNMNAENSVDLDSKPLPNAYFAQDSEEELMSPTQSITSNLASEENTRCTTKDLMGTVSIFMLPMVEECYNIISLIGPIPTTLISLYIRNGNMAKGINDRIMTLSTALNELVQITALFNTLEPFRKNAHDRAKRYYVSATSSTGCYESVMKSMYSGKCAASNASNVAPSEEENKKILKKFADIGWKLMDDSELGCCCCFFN
# Test: PBM E-score (8-mer binding enrichment) (E-score (-0.5 to 0.5)); higher = stronger / more preferred TF binding
# Details: protein concentration: 200 nM; construct: GST-full length
# Method in brief: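 Masliner-normalised scans of fluorescent anti-GST signal were the basis for scoring. That signal came from GST-tagged yeast transcription factors applied at about 100-200 nM to double-stranded universal all-10-mer Agilent arrays on fresh or once-stripped slides. Each ungapped eight-base word, pooled with its reverse complement, received an E-score from the Universal PBM Analysis Suite.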
row,Sequence,PBM E-score
1,GACCTATA,0.189
2,AACTAATC,0.192
3,CAATATAA,0.284
4,AAGAGGGG,-0.226
5,AGTTGTTA,0.174
6,AGTGGTCG,-0.159
7,CGAGTGGC,-0.32
8,AGATACAG,0.22
9,ATAACAAT,0.165
10,ACCCTACT,0.0025
11,ACCAAAAC,0.0839
12,AAAATAAC,0.189
13,CAGAGCGA,0.105
14,CGGACAAG,-0.0192
15,AACAATTA,0.366
16,AACAAGTG,0.127
17,GATATTAC,0.31
18,AACAAACG,0.183
19,ATTATTCG,0.328
20,CGATACAA,0.165
21,ACGCCCCT,-0.389
22,CACGGTTC,-0.265
23,CTAATAAA,0.28
24,ACTATTCG,0.177
25,CATTCGCG,0.0443

row,Sequence,PBM E-score
1,AAATTAGG,0.138
2,AGCCAATA,-0.0344
3,ACCCAGGC,-0.0962
4,TTCGCAAA,0.225
5,AGTCACAT,0.0586
6,AGATTATC,0.301
7,TAAGATAA,-0.0896
8,AGGGGAAG,-0.272
9,ATTTGTTC,0.44
10,AGTGGAAA,0.146
11,GGCATATA,0.16
12,AATTTTTC,0.31
13,AACTACCG,0.0353
14,GCGCGATA,0.181
15,ACTATTTC,0.237
16,ACTTTTAC,0.327
17,AGAGACTA,-0.0151
18,ACCTTGGC,-0.0759
19,AGAGTGTG,-0.0636
20,GCTATTCC,-0.0267
21,AAAGTTCC,0.132
22,TCCCTACA,-0.0308
23,GCAGTCCA,-0.029
24,CCGGAAGA,0.404
25,AAACGTTC,0.0667

row,Sequence,PBM E-score
1,ATTAACCC,0.237
2,ATTACAGA,0.141
3,ATGGAATA,0.316
4,AAGATTAC,0.101
5,ACATTGCG,0.0729
6,GGATTAAC,0.441
7,ATTTGGCC,-0.0178
8,CGGGGCGA,-0.145
9,TAGATTGA,0.233
10,AAATACTT,0.34
11,AATTGTAC,0.337
12,CTCTGCGC,-0.118
13,CTTTATTA,0.191
14,ATTTCCTC,0.176
15,AGGGTAAG,0.0154
16,AGGATTAG,0.161
17,ACCATCAA,0.137
18,CTTACTAA,0.143
19,GATTTTTA,0.209
20,AGAACAAG,0.212
21,ATGTATTA,0.293
22,ATATTTCC,0.349
23,ACAAAAGT,0.0857
24,ACGAATAT,0.295
25,GCGAGGAA,0.125

row,Sequence,PBM E-score
1,CTTAATGA,-0.0192
2,CCTGAGAC,-0.235
3,GATACAAA,0.277
4,AAATATAC,0.312
5,AGATGAAA,0.0735
6,GTATTTTA,0.23
7,AATTTCCT,0.273
8,AATAATCC,0.439
9,ATAAATCG,0.218
10,ACCGGCCA,-0.314
11,ATATTGAG,0.259
12,AACCACAT,0.00349
13,AGTGCTTA,-0.00926
14,AGAATTAC,0.181
15,GAGATTAA,0.182
16,CATTCTGG,-0.15
17,ACTAACCA,0.11
18,AAATTGAT,0.336
19,CCAATTTA,0.203
20,CTTAGAAA,0.138
21,TTACCAAA,0.235
22,AGATAGGA,0.00058
23,AAAATATG,0.299
24,ATTAGTTA,0.344
25,ATCCATGC,0.0934

row,Sequence,PBM E-score
1,AGCTGGCC,-0.179
2,ATGATCCC,0.244
3,ACGGGAGT,0.0679
4,ATTAACAC,0.368
5,GAACTTCC,0.16
6,GGGTGAGA,-0.224
7,CGAATAAA,0.145
8,AATGATCA,0.0742
9,GATTGCAA,0.171
10,GTTGAGTA,0.127
11,CCCATCCC,-0.23
12,ACGATCTA,-0.0695
13,CTAGAGCC,-0.0992
14,GTATATTA,0.257
15,AGTTAATC,0.368
16,GTCGCGAC,0.234
17,GCATCGCC,-0.17
18,CGCTCATC,-0.0261
19,AATAGTAT,0.293
20,TCCACACA,0.111
21,AGAGCGTC,-0.081
22,TACAAACA,0.29
23,CAAGGAAA,0.162
24,CAATTATC,0.365
25,TGATCAAA,0.076

row,Sequence,PBM E-score
1,CGCACTAA,0.0977
2,AAGATCCG,-0.0767
3,AAAAACCT,0.307
4,CTGCTCTC,-0.153
5,CAAAGTAA,0.186
6,GGAATTAC,0.291
7,ATGCGGCA,-0.0591
8,AATATTCT,0.248
9,TACAATCA,0.171
10,CCCGGGAG,-0.0399
11,AAATATGC,0.237
12,ATCCGCTC,-0.102
13,AAACTAGG,0.0193
14,GGAATAAA,0.296
15,ATTAATCG,0.166
16,TGACCACA,0.0413
17,AACCAAAT,0.228
18,AACTAATA,0.298
19,ATAATCTA,0.294
20,CATGTTCC,0.0191
21,TTCCAGAA,0.294
22,AGATTTTC,0.322
23,AGGAATAG,0.134
24,ATATTACG,0.333
25,AGGGAACA,0.249

row,Sequence,PBM E-score
1,ATCATTAG,0.16
2,ACGGTAGC,-0.123
3,GATAATTA,0.361
4,CGTCCTCC,-0.314
5,GAGCCAAA,-0.113
6,ATACATAA,0.309
7,CTGGAATC,-0.00413
8,AAGTCCAC,-0.0692
9,AAGTTTAC,0.154
10,TAATTATA,0.382
11,AAAGGAAT,0.0153
12,AATATATT,0.411
13,AAATTCCA,0.258
14,AAAATACA,0.254
15,ATTGGTCG,-0.0127
16,AACAATAT,0.375
17,AATAGGAC,0.0355
18,AAATTCCC,0.0364
19,CGTATTAA,0.108
20,ACAATTAG,0.0047
21,CGGATATC,0.0386
22,AGGATCAG,-0.166
23,CCAAAACA,-0.026
24,AGTCTCAC,-0.0327
25,AATTATCT,0.264

row,Sequence,PBM E-score
1,ATTGATGG,0.213
2,CTTTTTCC,0.361
3,CGGAATAG,0.126
4,TTCAAAAA,0.239
5,GCGGAACA,0.265
6,AGATTATG,0.148
7,AAGTTATT,0.3
8,TAGAAAGA,-0.0722
9,AACAAACT,0.341
10,AGGTCAGG,-0.233
11,CCAGAGCA,-0.0441
12,GCGATACA,0.0586
13,ATTCACAA,0.294
14,AATTAACT,0.219
15,AATCCGCA,0.119
16,ATATATCA,0.0628
17,TCCAACGA,-0.0709
18,AAAATATC,0.304
19,GTGGCTAA,0.0232
20,AATCAATA,0.334
21,ACGGATTA,0.233
22,AACTAACT,0.126
23,ACGCAACG,0.0621
24,CCGTTGCG,-0.192
25,CGTTAATC,0.248

row,Sequence,PBM E-score
1,GATACCCA,0.0285
2,AACAAGTT,0.188
3,CTACATAA,0.0125
4,ACACCAGA,0.059
5,TATTAAGA,0.168
6,ATATATTC,0.326
7,ACTTATAA,0.305
8,ATTAAGCA,-0.0125
9,AGCCCTGG,-0.252
10,TGGATCCA,-0.0233
11,AATCTCAA,0.0508
12,CAACAAAC,0.161
13,ACGACCAG,-0.158
14,CAACATCC,-0.07
15,GGAACAAC,0.454
16,AAGATAAG,0.0844
17,CATAATTC,-0.00123
18,ATACTTTA,0.23
19,AAATATGG,0.12
20,CTGATTAA,0.22
21,AAGTTATG,0.206
